Assay results reported in PubChem BioAssay.

Key:
[1] = inhibitors of mitochondrial cytochrome c release, biochemical, purified mitochondria (AID 1603); conditions: stronger effect = lower value;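 note: mouse liver mitochondria challenged with calcium chloride; signal normalized to the plate average as 100%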
[2] = inhibitors of polyQ protein aggregation (AID 1604); conditions: polyglutamine-induced protein aggregation inhibition assay; stronger effect = higher value; tested at 2.5 µM
[3] = enhancers of glutamate uptake in motor neurons, MN-1 cell line (AID 1612); conditions: MN-1 motor neuron cells, stronger effect = higher value;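 note: tested at 1 µM final; 0% = mean of DMSO vehicle wells on each plate; positive means more glutamate uptake than control and negative means less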
[4] = reducers of polyQ inclusions in PC12 cells, cell-based, NGF-treated PC12, GFPQ80 (AID 1614); conditions: PC12 NGF-treated GFP-polyQ80 inclusion reduction;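 note: lower means fewer inclusions and 0 means no inclusions at all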
[5] = suppressors of polyglutamine aggregation in yeast, 75Q-TubH (AID 1616); conditions: S. cerevisiae 75Q-TubH polyglutamine aggregation suppression; stronger effect = higher value

SMILES: COc1ccc2c(c1OC)C(=O)OC2[C@H]1c2c(cc3c(c2OC)OCO3)CCN1C (stereo not given in full)
- cytochrome c release ratio [1]: 0.93
- inhibition of aggregation [2]: 66.2%
- glutamate uptake change [3]: -10.2%
- inclusion score [4]: 2
- aggregation suppression score [5]: 1.38
